Measurements reported in PubChem BioAssay (NCATS).
Records with an inconclusive call do not appear. Activity calls are given as the source filed them. Unless noted, calls come from the whole dose curve; as a rule, active = well fitted curve in the direction sought with a large enough effect; inconclusive = small, poorly fitted or top-dose-only effect, or another doubt; inactive = no such curve, though single readings can be large; an effect the other way counts as inactive or inconclusive.

Legend:
[1] = test system: Zika virus NS2B-NS3 protease (linked construct); assay: Primary screen NINDS Rhodamine qHTS for Zika virus inhibitors (AID 1347160)
Summary of the method: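 Kinetic fluorescence (Ex 480 nm, Em 540 nm) over 15 min with 1.5 microM Rhodamine110 peptide and 25 nM linked protease.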

[2] = OV-KATE Cancer Cell Toxicity qHTS against the NCATS CANVASS Library (AID 1347345)
Summary of the method: (§1)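 ATP content after 72 h treatment, detected by CellTiter-Glo luminescence (15min room-temperature development), reflects cell viability. Wells contained 1000 cells and received compounds at 11 concentrations.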

[3] = HPAF-II Cancer Cell Toxicity qHTS against the NCATS CANVASS Library (AID 1347346)
Summary of the method: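 HPAF-II cells at 1000 cells/well were treated with an 11-point concentration series for 72 hours at 37 degrees C. Viability read by CellTiter-Glo luminescence.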

[4] = UWB1.289 Cancer Cell Toxicity qHTS against the NCATS CANVASS Library (AID 1347347)
Summary of the method: as §1

[5] = OV-SAHO Cancer Cell Toxicity qHTS against the NCATS CANVASS Library (AID 1347348)
Summary of the method: as §1

[6] = Panc-1005 Cancer Cell Toxicity qHTS against the NCATS CANVASS Library (AID 1347349)
Summary of the method: as §1

[7] = SW1088 Cancer Cell Toxicity qHTS against the NCATS CANVASS Library (AID 1347350)
Summary of the method: as §1

[8] = COV-362 Cancer Cell Toxicity qHTS against the NCATS CANVASS Library (AID 1347352)
Summary of the method: (§2)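 Cells at 1000/well were given compound 4 h after plating in an 11-point series. Viability was read by CellTiter-Glo luminescence after 72 h at 37 degrees C.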

[9] = A2780 Cisplatin Sensitive Ovarian Cancer Cell Toxicity qHTS against the NCATS CANVASS Library (AID 1347353)
Summary of the method: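 A2780 cells, 750/well, settled 4 h at 37 °C, then treated with an 11-point compound series for 72 h. Viability was read as ATPLite luminescence after 10 min at room temperature, with bortezomib as control.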

[10] = UWB1.289-WTBRCA1 Cancer Cell Toxicity qHTS against the NCATS CANVASS Library (AID 1347354)
Summary of the method: as §2

[11] = HPAF-II 24hr Apoptosis Induction qHTS against the NCATS CANVASS Library (AID 1347356)
Summary of the method: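 HPAF-II cells (500/well) exposed to compounds in 11-point series for 24 h at 37 degrees C; caspase-3/7 activity read by Caspase-Glo luminescence after 15 min at room temperature. Doxorubicin titration as control.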

[12] = HEK293 18hr Apoptosis Induction qHTS against the NCATS CANVASS Library (AID 1347357)
Summary of the method: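 Natural products applied to HEK293 for 18 hr; Caspase-Glo 3/7 readout.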

[13] = HEK293 24hr Apoptosis Induction qHTS against the NCATS CANVASS Library (AID 1347359)
Summary of the method: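 Caspase-3/7 activation measured as luminescence from the DEVD-based Caspase-Glo reagent, 15 min at room temperature, following 24-hour compound treatment of HEK293 cells.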

[14] = test system: NAD(P)H diaphorase (Clostridium kluyveri); assay: Diaphorse counterscreen qHTS: Assay Interference Panel against the NCATS CANVASS Library (AID 1347362)
Summary of the method: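 Counterscreen for coupling-enzyme interference: resorufin fluorescence from resazurin/NADH turnover, read after 5 min at room temperature. Compounds were tested over an 11-point series after 15 min dark preincubation with diaphorase in PBS-Tween.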

[15] = target: Luciferin 4-monooxygenase (Photinus pyralis) (UniProt P08659); assay: Firefly luciferase counterscreen qHTS: Assay Interference Panel against the NCATS CANVASS Library (AID 1347363)
Luciferin 4-monooxygenase (Photinus pyralis), sequence (P08659 whole entry, looked up): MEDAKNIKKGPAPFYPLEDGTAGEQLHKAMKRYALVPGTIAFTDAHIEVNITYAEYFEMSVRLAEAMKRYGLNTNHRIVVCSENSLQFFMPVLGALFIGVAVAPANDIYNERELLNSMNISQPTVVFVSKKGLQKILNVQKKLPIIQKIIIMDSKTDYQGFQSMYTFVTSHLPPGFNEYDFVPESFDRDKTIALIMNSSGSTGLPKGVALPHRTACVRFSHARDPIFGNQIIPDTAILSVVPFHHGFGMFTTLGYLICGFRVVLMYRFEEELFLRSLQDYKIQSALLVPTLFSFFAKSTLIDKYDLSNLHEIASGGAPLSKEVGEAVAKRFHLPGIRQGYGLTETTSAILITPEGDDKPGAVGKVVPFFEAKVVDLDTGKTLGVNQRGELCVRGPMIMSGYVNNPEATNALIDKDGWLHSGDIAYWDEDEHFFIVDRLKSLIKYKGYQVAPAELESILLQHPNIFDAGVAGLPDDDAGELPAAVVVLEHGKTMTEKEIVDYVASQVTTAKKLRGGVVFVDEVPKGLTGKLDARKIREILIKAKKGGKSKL
Summary of the method: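 Luminescence inhibition readout: compounds (11-point qHTS) sat 15 min at room temperature with substrate mix (0.013 mM luciferin and ATP), then firefly luciferase was added and signal read 5 min later.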

[16] = SDT Cancer Cell Toxicity qHTS against the NCATS CANVASS Library (AID 1347365)
Summary of the method: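 SDT dog glioma cells (500/well) exposed to an 11-point compound series for 72 hr at 37C, 5% CO2. Cytotoxicity read as ATP content by CellTiterGlo luminescence; bortezomib titration as control.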

[17] = KB-3-1 Cancer Cell Toxicity qHTS against the NCATS CANVASS Library (AID 1347366)
Summary of the method: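 Cytotoxicity toward KB-3-1 cells (500/well, DMEM + 10% FBS) was scored by CellTiter-Glo luminescence following 72 hr exposure at 37C, with bortezomib titrated as control.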

[18] = MCF7 Cancer Cell Toxicity qHTS against the NCATS CANVASS Library (AID 1347369)
Summary of the method: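 This 72 hr qHTS scored MCF7 viability by CellTiterGlo luminescence, with 500 cells/well; bortezomib titration ran as control.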

[19] = qHTS for ATAD5 Antagonist screened against the NCATS CANVASS Library (AID 1347370)
Summary of the method: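 HEK293T cells with stably integrated ATAD5-luciferase reporter, 2000/well, 5 h attachment; compounds plus 10 µM 5-fluorouridine, 16 h at 37 °C. Luciferase luminescence read, with CellTiter-Fluor viability read first.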

[20] = J3T Cancer Cell Toxicity qHTS against the NCATS CANVASS Library (AID 1347371)
Summary of the method: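 J3T dog glioma cells, 500 per well, treated 72 h at 37C with compounds (11-point qHTS); viability from ATP content by CellTiterGlo luminescence; bortezomib titration as control.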

[21] = target: Nuclear receptor subfamily 1 group I member 3 (Homo sapiens) (UniProt Q14994); assay: qHTS for Constitutive Androstane Receptor (CAR) Antagonist screened against the NCATS CANVASS Library (AID 1347372)
Nuclear receptor subfamily 1 group I member 3 (Homo sapiens), sequence (Q14994 whole entry, looked up): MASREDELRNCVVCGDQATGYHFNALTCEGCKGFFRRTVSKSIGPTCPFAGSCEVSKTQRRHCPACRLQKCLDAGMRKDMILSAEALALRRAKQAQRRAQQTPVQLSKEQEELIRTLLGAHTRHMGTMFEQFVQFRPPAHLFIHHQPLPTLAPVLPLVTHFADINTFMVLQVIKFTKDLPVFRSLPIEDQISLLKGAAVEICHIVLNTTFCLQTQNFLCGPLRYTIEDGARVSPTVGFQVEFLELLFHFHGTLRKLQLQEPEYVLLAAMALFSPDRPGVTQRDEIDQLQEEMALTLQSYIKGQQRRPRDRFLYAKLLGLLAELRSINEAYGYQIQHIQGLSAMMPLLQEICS
Summary of the method: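 HepG2-CYP2B6-hCAR double-stable cells plated, 4hr attach; cpd pin-transferred; CITCO 50 nM final; 24hr 37C/5% CO2; CellTiter-Fluor 1hr (fluorescence), then ONE-Glo luminescence.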

[22] = target: Nuclear receptor subfamily 1 group I member 3 (Homo sapiens) (UniProt Q14994); assay: qHTS for Constitutive Androstane Receptor (CAR) Agonist screened against the NCATS CANVASS Library (AID 1347373)
Summary of the method: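 HepG2 cells stably carrying hCAR and a CYP2B6-2.2kb luciferase reporter, treated 24hr at 37C with compounds plus 1.5uM PK11195; activation by ONE-Glo luminescence, viability by CellTiter-Fluor.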

[23] = qHTS for Hypoxia signaling pathway (HIF-1) antagonists against the NCATS CANVASS Library (AID 1347374)
Summary of the method: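 HRE-bla ME-180 cells in medium with 0.5% dialyzed FBS received compounds (11-point series) plus CoCl2 (60 uM addition stock) for 17 hrs at 37C. Beta-lactamase activity read with CCF4 (405 nm ex, 460/530 nm em); CellTiter-Glo viability measured in same wells.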

[24] = qHTS for Inflammasome Signaling Inhibitors: IL-1-beta AlphaLISA screen against the NCATS CANVASS Library (AID 1347379)
Summary of the method: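 THP-1 cells pretreated 1 hr with compound (up to 57.5 uM final), then stimulated with LPS (250 ng/mL final) and ATP (1.25 mM final). Secreted IL-1B measured by AlphaLISA after 16 hr; glyburide as positive control.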

[25] = Inflammasome Signaling qHTS Counterscreen: IL-1-beta AlphaLISA counterscreen against the NCATS CANVASS Library (AID 1347381)
Summary of the method: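 Cell-free interference check: compounds added to medium spiked with 4 pg purified IL-1β. Anti-IL-1β acceptor beads (6 ug/mL) with 0.6 nM biotinylated antibody added for 1 h at RT, then streptavidin donor beads (24 ug/mL) for 30 min in the dark. AlphaLISA read at 680/615 nm.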

[26] = Cytotoxicity qHTS for assessment of Hepg2 cells membrane integrity screened against the NCATS CANVASS Library (AID 1347387)
Summary of the method: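 HepG2 cells (2000/well) attached overnight, then exposed 5 hr at 37C to compounds in an 11-point series (0.59 nM - 46 uM final). LDH release from damaged membranes read fluorometrically (CytoTox-ONE; 560/590 nm) after 10 min at room temperature.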

[27] = qHTS for Activators of p53 Stress Response Pathway screened against the NCATS CANVASS Library (AID 1347388)
Summary of the method: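 Beta-lactamase reporter driven by p53 response elements in HCT-116 cells, read as the 460 nm/530 nm emission ratio after CCF4 loading, following 16 h of exposure to an 11-point series. Cell viability was measured in the same wells by CellTiter-Glo luminescence.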

[28] = qHTS assay for small molecule disruptors of mitochondrial membrane potential screened against the NCATS CANVASS Library (AID 1347389)
Summary of the method: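 HepG2 cells (2,000/well) plated overnight, then exposed to compounds in 11-point qHTS series for 1 h at 37C before 30 min Mito-MPS dye; depolarization read as fall in red aggregate (590 nm) to green monomer (535 nm) fluorescence.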

[29] = Secretion counterscreen for inhibitors of the SERCaMP assay screened against the NCATS CANVASS Library (AID 1347390)
Summary of the method: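 Natural products are titrated in an 11-point series up to 77 uM onto SH-SY5Y-GLuc STOP cells for 20 h. Secreted reporter activity is measured as coelenterazine-driven luminescence, with Brefeldin A on each plate.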

[30] = qHTS for activators of Nrf2/ARE signaling pathway screened against the NCATS CANVASS Library (AID 1347391)
Summary of the method: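 ARE-bla HepG2 beta-lactamase reporter cells exposed to compounds for 16 h at 37C; CCF4 substrate 2 h, fluorescence at ex 405 nm, em 460/530 nm. Viability by CellTiter-Glo luminescence.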

[31] = qHTS for activators of dead-cell proteases activity screened against the NCATS CANVASS Library (AID 1347392)
Summary of the method: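 Compounds are pin-transferred onto attached HepG2 cells, giving 11 final concentrations. After 5 h at 37C, AAF-aminoluciferin reagent is added and luminescence is recorded at room temperature.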

[32] = qHTS for inhibitors of ER calcium dysfunction: SERCaMP assay screened against the NCATS CANVASS Library (AID 1347393)
Summary of the method: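 Thapsigargin-induced ER calcium depletion drives GLuc-SERCaMP secretion from SH-SY5Y cells; compounds given 16 h beforehand were scored by lowered coelenterazine luminescence after 4 h challenge.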

[33] = Vero-766 cells viability qHTS against the NCATS CANVASS Library: Counterscreen for Zika virus inhibition assay (AID 1347394)
Summary of the method: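 Counterscreen for toxicity: Vero 766 cells exposed 72 h to an 11-point compound series, viability by CellTiter-Glo.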

[34] = qHTS for inhibitors of Wild type Zika virus screened against the NCATS CANVASS Library (AID 1347396)
Summary of the method: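 Protection against wild-type Zika cytopathic effect is measured in African green monkey Vero 766 cells exposed to an 11-point compound series. Surviving cells are quantified by CellTiter Glo luminescence after 72 h.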

[35] = qHTS for inhibitors of Rabies Virus screened against the NCATS CANVASS Library (AID 1347402; calls by dose curve)

Measured: Potency

CNCCc1ccccc1
active: [16] 46.9 nM
inactive: all other assays above
